The results in this text go back to PubChem BioAssay (NCATS).

Where “and” joins values, the source holds several entries; their conditions need not be identical. Equal entries are not always repeated. Values without a mark were called inactive. Records with an inconclusive call do not appear. Calls of active or inactive are those of the source. Unless noted, the call rests on the fitted dose curve; in most records, active means well fitted curve in the direction sought with a large enough effect; inconclusive means small, poorly fitted or top-dose-only effect, or another doubt; inactive means no such curve, though single readings can be large; an effect the other way counts as inactive or inconclusive.

Assay [1] in a line: Cell Viability - Renal Proximal Tubule (AID 545).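 Further: cells exposed to compound for 40 hours; 0% = DMSO only and -100% = 100 µM tamoxifen; nearly all actives have a fitted effect of over 40% in size.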 In outline: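 Rat kidney proximal tubule cells, freshly isolated; 1000 cells/well, 5 hr settle, compound 40 hr 37 °C. CellTiter-Glo 20 min RT, luminescence read. AC50 by standard Hill fit.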
Assay [2] can be described thus: Cell Viability - Mesenchymal (AID 546).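 Further: cells exposed to compound for 40 hours before reading; 0% = DMSO only and -100% = 100 µM tamoxifen.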 The method, boiled down: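 Human kidney mesenchymal cells from normal renal glomeruli, 1000 cells/well, rested 5 hr at 37 °C, then treated 40 hr at 37 °C in complete medium. Cellular ATP read by CellTiter-Glo luminescence; AC50 from Hill-equation fits.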
Assay [3] is described as follows: Cell Viability - LYMP1-003 - Assay at 40 hr (AID 964). Further: nearly all actives have a fitted effect of over 60% in size. Further: potency means the concentration at half of the fitted maximal effect. In outline:
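This qHTS cytotoxicity screen treats human lymphoblastoid cells (LYMP1-003) with compounds for 40 hr and quantifies cellular ATP via luciferase luminescence.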

The nature of assay [4]: Cell Viability - LYMP2-011 (AID 969).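 Further: 0% = DMSO only and full inhibition = 92 µM tetraoctylammonium bromide; nearly all actives have a fitted effect of over 60% in size.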 The method, boiled down:
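Acute toxicity is scored as a concentration-dependent drop in intracellular ATP of a human lymphoblastoid line after 24 hr treatment. Values are AC50s modeled with the Hill equation.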

Assay [5] is described as follows: Cell Viability - LYMP2-002 (AID 977).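 Further: compound exposure lasted 24 h at 37 °C; plate controls were DMSO only for no effect and 92 µM tetraoctylammonium bromide for full effect.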 In outline: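 Human lymphoblastoid LYMP2-002 cells, 2500 per well, exposed to compounds for 24 h at 37 C in complete medium; viability read as intracellular ATP by CellTiter-Glo luminescence, AC50 from Hill fits.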
Assay [6] can be described thus: Cell Viability - LYMP2-010 (AID 981). Further: nearly all actives have a fitted effect of over 55% in size. Further: potency means the concentration at half of the fitted maximal effect. The method, boiled down:
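Acute toxicity is scored as a concentration-dependent loss of cellular ATP in human lymphoblastoid cells after 24 hr compound exposure in complete medium. Tetraoctylammonium bromide is the positive control.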

The nature of assay [7]: Cell Viability - LYMP2-012 (AID 982).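 Further: cellular ATP by luciferase luminescence where a drop means cytotoxicity; cells exposed to compound for one day before reading; nearly all actives have a fitted effect of over 55% in size.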 Further: potency means the concentration at half of the fitted maximal effect.
The target in assay [8] is Peroxisome proliferator-activated receptor delta (Homo sapiens) (UniProt Q03181). Kind of assay: qHTS assay for small molecule agonists of peroxisome proliferator-activated receptor delta signaling (AID 588534; calls by dose curve;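 further: 0% = DMSO basal wells and 100% = positive control agonist at 10 µM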). In outline: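 Reporter cells were plated and held 5 hrs at 37 C before compounds were added. After 18 hrs at 37 C, CCF4 dye was loaded for 2 hrs at RT and fluorescence measured.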

Assay [9] deals with Retinoic acid receptor RXR-alpha (Homo sapiens) (UniProt P19793). Kind of assay: qHTS assay for small molecule agonists of retinoid X receptor alpha signaling (AID 588544; calls by dose curve;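 further: 0% = DMSO basal wells and 100% = reference agonist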).
The target in assay [10] is Thyroid hormone receptor beta (Homo sapiens) (UniProt P10828). Briefly: qHTS assay for small molecule agonists of thyroid hormone receptor beta signaling (AID 588545; calls by dose curve). The method, boiled down: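 Agonist-mode beta-lactamase reporter assay, HEK 293 cells, 2% charcoal/dextran FBS; cells plated 4 hrs, compound 18 hrs at 37 C, CCF4 2 hrs RT. Normalized to 10 nM T3 (100%) and DMSO (0%); Hill fit gives EC50, efficacy.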
(In qHTS, concentration-response curves come from the screen itself.)

The target in assay [11] is Retinoic acid receptor RXR-alpha (Homo sapiens) (UniProt P19793). Briefly: qHTS assay for small molecule antagonists of retinoid X receptor alpha signaling (AID 588546; active means well fitted inhibition curve with a large enough effect in the signal ratio, with a control signal flat, not every such curve was filed as active; the % refers to the signal ratio; further: on the % scale 0 is the no-effect control and ±100 the full control effect). The conditions noted are these: HEK293T RXRa-UAS-bla, beta-lactamase ratio, antagonist mode. In outline: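 Beta-lactamase reporter inhibition, read as CCF4 fluorescence ratio (ex 405, em 460/530 nm) after 2 h at RT. HEK293T UAS-bla cells, 2500/well, were stimulated with 9-cis-RA at 500 or 100 nM final alongside test compound for 18 h at 37 C.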

The target of assay [12] is Thyroid hormone receptor beta (Homo sapiens) (UniProt P10828). Kind of assay: qHTS assay for small molecule antagonists of thyroid hormone receptor beta signaling (AID 588547; active means well fitted inhibition curve with a large enough effect in the signal ratio, with a control signal flat, not every such curve was filed as active; the % refers to the signal ratio;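 further: cells stimulated with 0.4 nM T3 agonist during compound exposure; on the % scale 0 is the no-effect control and ±100 the full control effect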). The conditions noted are these: TR-UAS-bla HEK293, beta-lactamase ratio, antagonist mode, 18 h. The method, boiled down: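 TR-UAS-bla GripTite HEK293 cells in 2% charcoal/dextran FBS medium; compounds 0.59 nM to 92 uM with T3 at 0.4nM final, 18 h at 37 C. Beta-lactamase read by CCF4 fluorescence (460/530 nm); Hill fits gave IC50 and efficacy.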

Assay [13] can be described thus: qHTS assay for environmental chemicals that activate the Aryl hydrocarbon Receptor (AhR) signaling pathway (AID 651777). Further: nearly all actives have a fitted effect of over 15% in size. Further: potency means the concentration at half of the fitted maximal effect. On activation: % of control where 0% means no effect. The conditions noted are these: 1A2-DRE human hepatoma cells, luciferase, 24 h; activation: hits give high values. The method, boiled down:
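Quantitative HTS in stably transfected human liver-derived cells whose luciferase gene sits downstream of the CYP1A2 promoter and dioxin response element. After 24 hr exposure at 37 C, One-Glo luminescence was measured.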

Assay [14] is described as follows: qHTS assay for small molecule antagonists of the retinoid-related orphan receptor gamma (ROR-gamma) signaling pathway - cell viability counter screen (AID 720652; active means well fitted curve in the direction sought with a large enough effect in the repeat runs; an effect the other way counts as inactive or inconclusive;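 further: compound exposure lasted 16 hr before ATP read; on the % scale 0 is the no-effect control and ±100 the full control effect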). In outline: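 Cytotoxicity is quantified via intracellular ATP (CellTiter-Glo luminescence) in doxycycline-induced CHO ROR response element-luciferase reporter cells treated with compound for 16 hr at 37 C, 5% CO2.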

Assay [15] is described as follows: Cell Viability - HUV-EC-C (AID 542).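 Further: cells exposed to compound for 40 hours; nearly all actives have a fitted effect of over 35% in size.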 Further: potency means the concentration at half of the fitted maximal effect. In outline: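 Decrease in cellular ATP, quantified by luciferase luminescence, reflects toxicity in normal human vascular endothelial HUV-EC-C cells given compound for 40 hr in complete culture medium. Values are AC50s from concentration-response curves.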
Assay [16] is described as follows: Cell Viability - SH-SY5Y (AID 544).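 Further: cells exposed to compound for 40 hours; 0% = DMSO alone and -100% = 100 µM tamoxifen; nearly all actives have a fitted effect of over 55% in size.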 The conditions noted are these: SH-SY5Y neuroblastoma cell viability; viability change, negative = cytotoxic: at 92.2 µM (top of the series). In outline: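 Cytotoxicity is scored as a concentration-dependent fall in intracellular ATP in human SH-SY5Y cells treated 40 hr in complete culture medium. Potency is expressed as AC50 from a Hill equation fit.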

A short description of assay [17]: qHTS assay for small molecule disruptors of the mitochondrial membrane potential - 1 hr assay (AID 651754; calls by dose curve; further: nearly all actives have a fitted effect of over 35% in size; further: potency means the concentration at half of the fitted maximal effect). The method, boiled down:
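Steps: seed HepG2 cells and let attach overnight; pin-transfer compound or vehicle; incubate 1 hr at 37C; add Mito-MPS dye for 30 min; read two-channel fluorescence for monomer and aggregate forms.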

A short description of assay [18]: qHTS assay for small molecule agonists of the antioxidant response element (ARE) signaling pathway measured by Nrf2-dependant transcriptional activity (AID 720636; active means well fitted curve in the direction sought with a large enough effect in the repeat runs; an effect the other way counts as inactive or inconclusive; further: potency means the concentration at half of the fitted maximal effect; on activation: % of control where 0% means no effect). In outline:
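Quantitative HTS format in HepG2 cells stably expressing an ARE-luciferase reporter; 16 hr compound treatment at 37 C, luciferase signal detected with ONE-Glo.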

For assay [19], the target named is Nuclear receptor subfamily 1 group I member 2 (Rattus norvegicus) (UniProt Q9R1A7). Briefly: qHTS assay for small molecule activators of the rat pregnane X receptor (rPXR) signaling pathway (AID 651751; call rule not given here; further: 0% is about no effect). As to conditions: rPXR reporter cells, luciferase (One-Glo), 24 h.
Assay [20] in a line: qHTS assay for small molecule activators of the human pregnane X receptor (PXR) signaling pathway (AID 720659; call rule not given here; further: 0% is about no effect).

Chain of Retinoic acid receptor RXR-alpha (Homo sapiens) (P19793 whole entry, looked up): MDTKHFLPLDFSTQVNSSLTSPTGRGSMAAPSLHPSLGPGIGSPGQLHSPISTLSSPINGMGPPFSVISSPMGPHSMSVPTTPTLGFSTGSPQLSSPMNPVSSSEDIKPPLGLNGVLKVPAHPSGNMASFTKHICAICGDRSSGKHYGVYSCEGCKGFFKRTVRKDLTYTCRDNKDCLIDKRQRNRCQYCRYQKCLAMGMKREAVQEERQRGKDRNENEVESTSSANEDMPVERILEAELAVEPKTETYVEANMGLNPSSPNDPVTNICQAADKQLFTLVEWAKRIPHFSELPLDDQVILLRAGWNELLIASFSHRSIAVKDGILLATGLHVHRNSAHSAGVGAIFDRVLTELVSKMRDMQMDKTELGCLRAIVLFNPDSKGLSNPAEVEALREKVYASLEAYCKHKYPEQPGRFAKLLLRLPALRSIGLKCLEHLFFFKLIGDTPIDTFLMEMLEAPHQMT
Chain of Thyroid hormone receptor beta (Homo sapiens) (P10828 whole entry, looked up): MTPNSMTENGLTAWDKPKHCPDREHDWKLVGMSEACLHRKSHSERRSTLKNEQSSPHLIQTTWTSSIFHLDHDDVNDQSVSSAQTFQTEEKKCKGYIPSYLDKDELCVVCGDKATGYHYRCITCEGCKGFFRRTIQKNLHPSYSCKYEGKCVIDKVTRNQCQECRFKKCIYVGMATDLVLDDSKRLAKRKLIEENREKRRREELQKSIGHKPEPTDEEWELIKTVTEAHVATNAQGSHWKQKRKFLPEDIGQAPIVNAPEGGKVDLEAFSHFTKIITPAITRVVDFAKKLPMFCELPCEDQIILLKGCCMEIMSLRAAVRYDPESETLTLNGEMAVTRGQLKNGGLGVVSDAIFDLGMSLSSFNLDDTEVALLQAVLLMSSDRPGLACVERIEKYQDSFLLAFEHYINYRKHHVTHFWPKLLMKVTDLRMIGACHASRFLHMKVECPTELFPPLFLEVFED
Chain of Nuclear receptor subfamily 1 group I member 2 (Rattus norvegicus) (Q9R1A7 whole entry, looked up): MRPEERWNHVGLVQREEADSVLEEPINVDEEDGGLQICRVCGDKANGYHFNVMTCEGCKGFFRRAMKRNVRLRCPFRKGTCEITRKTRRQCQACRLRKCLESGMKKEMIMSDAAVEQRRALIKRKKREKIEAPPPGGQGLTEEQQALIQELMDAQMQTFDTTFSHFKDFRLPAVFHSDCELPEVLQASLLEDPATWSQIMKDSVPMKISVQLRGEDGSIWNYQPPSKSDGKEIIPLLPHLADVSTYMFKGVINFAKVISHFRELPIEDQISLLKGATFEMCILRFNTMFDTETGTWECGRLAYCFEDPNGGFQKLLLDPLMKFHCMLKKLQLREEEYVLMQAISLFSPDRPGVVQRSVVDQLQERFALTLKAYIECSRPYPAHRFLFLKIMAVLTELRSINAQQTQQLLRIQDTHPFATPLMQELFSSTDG
Chain of Peroxisome proliferator-activated receptor delta (Homo sapiens) (Q03181 whole entry, looked up): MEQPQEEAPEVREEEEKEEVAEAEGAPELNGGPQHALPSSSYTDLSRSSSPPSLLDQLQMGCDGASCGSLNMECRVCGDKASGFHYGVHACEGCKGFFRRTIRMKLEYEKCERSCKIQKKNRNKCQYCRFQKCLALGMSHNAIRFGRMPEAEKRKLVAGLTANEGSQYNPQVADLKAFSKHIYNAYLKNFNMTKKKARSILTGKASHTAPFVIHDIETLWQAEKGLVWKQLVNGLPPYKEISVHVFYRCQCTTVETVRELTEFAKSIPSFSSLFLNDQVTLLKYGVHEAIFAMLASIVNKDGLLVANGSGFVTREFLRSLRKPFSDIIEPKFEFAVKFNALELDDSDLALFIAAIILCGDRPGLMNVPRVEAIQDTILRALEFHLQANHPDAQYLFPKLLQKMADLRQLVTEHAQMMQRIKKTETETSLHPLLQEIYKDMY

As to `c1ccc(N=NNc2ccccc2)cc1`, the result in assay [1], in [8] and in [9] was inactive. The Potency entry in assay [2], in assay [3], in assay [4], in assay [5], in assay [6] and in [7] was “inactive” each time. In addition, the Potency entry in assay [10] and in assay [14] was “inactive” in each case. The max response in [11] is -17.2%. Besides, the activity change % (negative = inhibition) in assay [12] was 0.0148%. Moreover, the Potency in assay [13] is 12.6 µM (active) and 1.41 µM (active).
`Cc1ccc(OP(=O)(Oc2ccc(C)cc2)Oc2ccc(C)cc2)cc1`: the Potency result in assay [15], in assay [16], in assay [3], in assay [4], in assay [5] and in assay [7] was “inactive” in each case. In addition, the Potency result in [10] and in assay [18] was “inactive” in each case. Further, the compound was classed as inactive in assay [1], in assay [8] and in [9]. Besides, in assay [11], the max response is -1.31% and -25.6%. Besides, in assay [12], the activity change % (negative = inhibition) was -7.32% and 3.64%. In assay [17], the Potency is 9.44 µM (active). Further, the activation in assay [13] is 5.07% and 5.6%.
Turning to `CN(C)c1ccc(N)cc1`, the Potency in assay [15] is 31.6 µM (active); in assay [3], 39.8 µM (active); in assay [6], 50.1 µM (active); in assay [7], 50.1 µM (active); in assay [17], 29.8 µM (active); in [13] it was 44.7 µM (active). For the same compound, in assay [16], the viability change, negative = cytotoxic is -91.2% (active). Moreover, the call in assay [8] and in assay [9] was inactive. Also, in assay [10], the Potency entry is “inactive”. Also, the max response in assay [11] was -17.1%. The activity change % (negative = inhibition) in assay [12] is 8.59%.
For the compound `O=[N+]([O-])c1c(Cl)c(Cl)c(Cl)c(Cl)c1Cl`, the Potency result in assay [15], in assay [16], in [2], in assay [3], in [5] and in assay [7] was “inactive” in each case. Moreover, the Potency entry in [10], in [17] and in [18] was “inactive” each time. The result in assay [1], in assay [8], in [9] and in assay [20] was inactive. Further, the max response in [11] was -5.68%; in assay [19] it was -3.78% and 1.81%. Besides, the activity change % (negative = inhibition) in [12] is 14.8%. In [13], the activation is -0.0122% and 2.68%.
Turning to `Nc1cc(Cl)ccc1O`, the viability change, negative = cytotoxic in [16] was -87.6% (active). Moreover, the compound was called inactive in assay [1] and in [8]. The Potency entry in assay [2], in assay [4], in assay [7] and in assay [10] was “inactive” in each case. Also, the Potency in assay [17] was 29.8 µM (active); in assay [13] it was 44.7 µM (active); in assay [18], 21.1 µM (active).
Regarding `ClCC(Cl)Cl`, the Potency result in assay [15], in assay [16], in assay [2], in assay [3], in assay [4] and in assay [5] was “inactive” each time. Further, the Potency result in assay [6], in [7], in assay [17], in [18] and in assay [14] was “inactive” throughout. Further, the compound was called inactive in [1], in assay [8], in [9] and in assay [20]. Besides, the max response in [11] was 7.8%; in assay [19], -0.324%. In addition, the activity change % (negative = inhibition) in [12] is 8.38%. Also, in assay [13], the activation is 1.04%.
Consider `Nc1ccc([N+](=O)[O-])cc1N`, for which the Potency result in assay [15], in assay [2], in assay [4], in [5], in assay [10] and in assay [14] was “inactive” in each case. Besides, the result in assay [1], in assay [8] and in assay [9] was inactive. Also, the max response in [11] was -24.9% and -14.3%; in assay [19], -5.6% and -2.56%. Also, in assay [13], the activation is 1.47% and 1.07%.
